Screening data: PubChem, National Center for Advancing Translational Sciences (NCATS)
KB-3-1 tox – qHTS assay for MDR1-selective chemotherapeutics: Primary screen using the parental adenocarcinoma cell KB-3-1. KB-3-1 viability, CellTiter-Glo ATP luminescence, 72 h. Potency, µM (highest dose often 46.1 µM), usual class: cytotoxic. 400,000 tested, 1.4% active; also: potency is read from the fitted curve at half-maximal effect; % is scaled to controls: 0 for no effect and ±100 for the full control effect; nearly all actives have a fitted effect of over 60% in size
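Cytotoxicity in the drug-sensitive parental line KB-3-1 was scored as loss of CellTiter-Glo luminescence following 72 h incubation with compound. Values come from curve fitting of normalized concentration-response data.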
SW480 rereplic – A quantitative high throughput screen for small molecules that induce DNA re-replication in SW480 colon adenocarcinoma cells; SW480 DNA re-replication, Hoechst DNA content imaging, 48 h; Potency, µM (top dose mostly 46.1 µM), for inactives: at the top dose re-replication activation, actives largely listed as activators; 340,000 tested, 1.8% active; AID 624297, 2012; also: potency is read from the fitted curve at half-maximal effect; % of control where 0% means no effect; nearly all actives have a fitted effect of over 55% in size
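Image-based DNA-content assay: after two days of treatment, nuclei were labelled with the DNA dye Hoechst and imaged, and hits were compounds raising the count of nuclei showing high fluorescence intensity.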
MCF10A rerep – A quantitative high throughput screen for small molecules that induce DNA re-replication in MCF 10a normal breast cells; Potency, µM (series often up to 46.1 µM), without a hit: top-dose activity, positive = re-replication, actives largely listed as activators; MCF 10A DNA re-replication, Hoechst nuclear intensity, 48 h; AID 624296, 2012; 350,000 tested, 2.9% active; also: potency is read from the fitted curve at half-maximal effect; % of control where 0% means no effect; nearly all actives have a fitted effect of over 50% in size
KCNH2 3.1 inh – qHTS for Inhibitors of KCHN2 3.1: Mutant qHTS. activity change, % (tested at about 1.8 µM). 340,000 tested, 0.95% active. U2OS KCNH2 3.1, thallium flux FluxOr; stronger effect = lower value. Potassium voltage-gated channel subfamily H member 2, brain isoform KCNH2 3.1 (human);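 active = maximum activity change below -70%; inconclusive = maximum activity change from -70% to -50%; inactive = maximum activity change above -50%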;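 also: thallium influx rate constant from kinetic fluorescence after stimulation buffer; % is scaled to controls: 0 for no effect and ±100 for the full control effect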
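Measured as rate of thallium-driven FluxOr signal in transduced U2OS cells carrying the 3.1 channel, read kinetically for 2 min upon stimulation; values are rate constants scaled to DMSO control wells.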
KCNH2 WT inh – qHTS for Inhibitors of KCHN2 3.1: Wildtype qHTS. Voltage-gated inwardly rectifying potassium channel KCNH2 (Homo sapiens), Q12809. U2OS, BacMam KCNH2, thallium flux FluxOr; stronger effect = lower value. activity change, % at 1.84 µM. 340,000 tested, 0.37% active. AID 720551, 2013;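 active = maximum activity change below -70%; inconclusive = maximum activity change between -70% and -50%; inactive = maximum activity change above -50%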; also: % is scaled to controls: 0 for no effect and ±100 for the full control effect
Target sequence (Q12809 whole entry, looked up): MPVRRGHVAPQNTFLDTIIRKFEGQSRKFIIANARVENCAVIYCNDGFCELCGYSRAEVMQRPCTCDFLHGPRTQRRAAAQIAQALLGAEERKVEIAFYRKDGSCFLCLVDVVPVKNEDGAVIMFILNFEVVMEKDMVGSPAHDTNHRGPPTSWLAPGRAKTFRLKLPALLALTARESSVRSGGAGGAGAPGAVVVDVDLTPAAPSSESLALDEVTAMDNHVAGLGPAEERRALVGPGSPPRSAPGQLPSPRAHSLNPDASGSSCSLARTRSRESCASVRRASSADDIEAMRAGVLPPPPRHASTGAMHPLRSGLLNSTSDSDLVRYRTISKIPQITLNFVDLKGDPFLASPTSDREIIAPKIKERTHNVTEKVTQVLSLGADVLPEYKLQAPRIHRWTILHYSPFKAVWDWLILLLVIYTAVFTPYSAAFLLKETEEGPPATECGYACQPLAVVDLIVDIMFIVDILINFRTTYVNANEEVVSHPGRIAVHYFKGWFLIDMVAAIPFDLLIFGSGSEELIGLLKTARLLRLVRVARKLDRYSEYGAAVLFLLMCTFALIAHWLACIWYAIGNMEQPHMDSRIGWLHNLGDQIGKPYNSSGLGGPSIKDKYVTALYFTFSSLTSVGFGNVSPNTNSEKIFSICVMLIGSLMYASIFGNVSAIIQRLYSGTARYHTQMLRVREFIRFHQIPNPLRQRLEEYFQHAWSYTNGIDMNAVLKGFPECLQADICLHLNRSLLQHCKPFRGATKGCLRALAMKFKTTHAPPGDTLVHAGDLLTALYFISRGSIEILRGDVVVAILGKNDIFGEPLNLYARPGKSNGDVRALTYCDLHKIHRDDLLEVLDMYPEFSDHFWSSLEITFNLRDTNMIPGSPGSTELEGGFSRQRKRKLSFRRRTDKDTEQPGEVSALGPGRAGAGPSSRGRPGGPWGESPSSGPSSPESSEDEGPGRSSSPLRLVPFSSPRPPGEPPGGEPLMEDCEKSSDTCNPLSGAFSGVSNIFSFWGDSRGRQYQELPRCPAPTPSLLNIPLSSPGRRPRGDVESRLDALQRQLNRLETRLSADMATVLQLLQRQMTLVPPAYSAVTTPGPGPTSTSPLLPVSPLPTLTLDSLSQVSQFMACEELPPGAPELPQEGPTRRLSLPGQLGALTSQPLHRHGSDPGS
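U2OS cells were transduced with wild-type KCNH2 virus (2.03 x 10^8 / mL) for 4 h at room temperature, then cultured overnight at 37 C. Thallium flux was read with FluxOr dye. Rate constants were normalized to DMSO controls.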
KB-V1 cytotox – qHTS assay for MDR1-selective chemotherapeutics: Primary screen using the drug-selected MDR subline cells KB-V1 | KB-V1 MDR cells viability, CellTiter-Glo, 72 h | 400,000 tested, 3.4% active | Potency, µM (highest dose often 46.1 µM), hits mostly cytotoxic | AID 1347076, 2019; also: potency is read from the fitted curve at half-maximal effect; % is scaled to controls: 0 for no effect and ±100 for the full control effect; nearly all actives have a fitted effect of over 60% in size
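Potencies derive from concentration-effect curves fitted to normalized luminescence (CellTiter-Glo) of KB-V1 cells treated for 72 h at 37 degrees C in phenol-red-free DMEM containing 10% FBS.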
The depositor's hits bear a star; i = inactive; u = inconclusive; x = no result given; [ ] = remark or other dose. In the library only some 7.6% were active in any assay of this set; here they are far more common. Unless noted, calls follow the shape of the dose curve; as a rule, active = well fitted curve in the direction sought with a large enough effect; inconclusive = small, poorly fitted or top-dose-only effect, or another doubt; inactive = no such curve, though single readings can be large; an effect the other way counts as inactive or inconclusive.

SMILES	KB-3-1 tox	SW480 rereplic	MCF10A rerep	KCNH2 3.1 inh	KCNH2 WT inh	KB-V1 cytotox
O=S(Cc1ccc(Cl)cc1)c1ncc(CO)n1Cc1ccccc1 (stereo unspecified)	16µM*	u	-1%	2	8	i
Cc1ccccc1OCCCCn1nnc2sc3c(c2c1=O)CCC(C)C3 (stereo unspecified)	i	x	x	x	x	i
COc1ccc(NC(=O)C2(C)CCN2Cc2ccc(OC)c3ccccc23)cc1OC (stereo unspecified)	i	x	x	x	x	i
CCOc1ccc(NC(=O)N2CCC(N3CCCCC3)CC2)cc1	i	x	x	x	x	i
COc1cc(OC)c(NC(=O)C(C)n2nc(-c3ccc(C)c(C)c3)ccc2=O)cc1Cl (stereo unspecified)	i	x	x	x	x	i
COc1ccc(NC(=O)C2CCCN(c3nc(C)cc(C)n3)C2)cc1 (stereo unspecified)	i	-24%	2.9µM*	-1	-6	u
CCOC(=O)c1cc(CC)sc1NC(=O)c1cc([N+](=O)[O-])ccc1N1CCOCC1	1µM*	2.3µM*	u	-9	-4	i
COc1ccc(-c2cn(-c3ccc(C)c(Cl)c3)c(=S)[nH]2)cc1OC	16µM*	-1%	13%	-6	-4	i
CCOC(=O)C1(CCOc2ccccc2)CCN(Cc2cccc(-n3cccn3)c2)CC1	u	8%	u	-98*	x	u
Cc1ccc(S(=O)(=O)NNC(=O)Nc2cccc(C)c2C)c(C)c1	i	-8%	-4%	9	6	i
OC(c1ccccc1)C(O)C(c1ccccc1)N1CCCCC1 (stereo unspecified)	i	0%	3%	10	-3	i
Cc1ccc(C)c(OCC(=O)Nc2ccccc2N2CCCC2)c1	i	6%	7%	-12	5	i
CCOc1ccc(CCNC(=O)c2cccc(S(=O)(=O)N3CCCCC3)c2)cc1OCC	u	7%	u	7	-2	6.5µM*
COc1ccc(C)cc1S(=O)(=O)N1CCCC(C(=O)NCc2ccccn2)C1 (stereo unspecified)	i	2%	5%	x	-3	u
COC(=O)C/C(O)=C(/N=Nc1cccc(C(F)(F)F)c1)C(=O)OC	i	u	5.8µM*	2	-15	i
Cc1cc(S(=O)(=O)Nc2ccc3ccccc3c2)c(C)s1	u	u	6.5µM*	17	3	3.3µM*
C/C(=N\NC(=O)c1cc(C2CC2)nc2ccccc12)c1ccc(O)cc1O	u	1.5µM*	14%	14	-2	i
O=C(c1ccc(Cl)cc1)C(CN1CCCC1)c1ccccc1 (stereo unspecified)	u	u	4.1µM*	5	-4	i
CO[C@@H]1C[C@H](O[C@H]2[C@@H](C)[C@H](O[C@@H]3O[C@@H](C)C[C@@H](N(C)C)[C@@H]3OC(C)=O)[C@H](C)C[C@]3(CO3)C(=O)[C@H](C)[C@H](OC(C)=O)[C@H](C)[C@H](C)OC(=O)[C@@H]2C)O[C@H](C)[C@@H]1OC(C)=O	x	-1%[20.6 µM]	9%[20.6 µM]	x	x	x
O=C(c1ccc(Cl)nc1)c1cccs1	i	-10%	-2%	7	4	i
Cc1cc(C)cc(C(=O)N(NC(=O)Nc2ccc(Cl)cc2)C(C)(C)C)c1	u	u	0%	5	-7	u
COc1ccccc1-c1ccc(/C=C2/C=C(C)OC2=O)o1	i	u	21µM*	0	0	i
COc1ccc2[nH]c(=O)c(CN(Cc3ccco3)Cc3nnnn3Cc3ccccc3)cc2c1	i	2%	2%	-12	-4	7.3µM*
Cc1nn(C)c(Cl)c1NC(=O)OCc1ccc(Cl)cc1Cl	4.1µM*	2%	u	-9	4	2.6µM*
FC(F)OC(Cl)C(F)(F)F (stereo unspecified)	x	2%	-2%	x	x	x
